Screen size: about 1,700 compounds; about 150 (8.8%) were called active. Another 19% or so got no clear call; they are omitted.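 The calls were made as follows: active = fluorescence change differing from the plate's solvent-only control wells at 99.7% confidence in both duplicates, whether higher or lower; inconclusive = differs from solvent controls in only one of two duplicates; inactive = the rest.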 A selection follows.

The target in this experiment is Muscarinic acetylcholine receptor M4 (Rattus norvegicus) (UniProt P08485). The experiment is described as follows: agonist activity at rat M4 receptor, confirmation, counter-screen for M1 allosteric modulator project, cell-based, agonist mode (AID 1741). The note with it: CHO M4/Gqi5 cells, Fluo-4 calcium fluorescence, at 10 µM, actives lie on both sides.
Muscarinic acetylcholine receptor M4 (Rattus norvegicus), sequence (P08485 whole entry, looked up): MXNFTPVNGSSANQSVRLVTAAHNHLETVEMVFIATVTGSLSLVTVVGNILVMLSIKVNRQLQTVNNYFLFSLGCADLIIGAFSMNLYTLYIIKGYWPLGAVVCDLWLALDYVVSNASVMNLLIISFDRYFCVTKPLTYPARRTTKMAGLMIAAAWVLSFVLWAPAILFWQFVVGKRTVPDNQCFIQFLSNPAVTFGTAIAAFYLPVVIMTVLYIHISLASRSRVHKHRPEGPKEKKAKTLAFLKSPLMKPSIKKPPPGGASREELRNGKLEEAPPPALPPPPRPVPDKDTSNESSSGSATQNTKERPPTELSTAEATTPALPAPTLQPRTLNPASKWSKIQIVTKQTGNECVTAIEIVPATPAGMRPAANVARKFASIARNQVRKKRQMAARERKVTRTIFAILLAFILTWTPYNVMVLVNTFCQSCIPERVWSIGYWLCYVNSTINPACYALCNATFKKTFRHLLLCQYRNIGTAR
`CC1CCCC(C)N1C(=O)CN1CCN(c2nc(-c3ccc(F)cc3)cs2)CC1` (centres undefined): the fluorescence change (max-min) is -9.73 (inactive).

Regarding `O=C(Nc1cccc(-c2nnc(-c3ccccc3)o2)c1)C1CCCO1` (centres undefined), the fluorescence change (max-min) was -67.5 (inactive). Consider `CCOc1cc(-c2nc3cc(C)ccn3c2NCC2CCCO2)ccc1O` (centres undefined), for which the fluorescence change (max-min) was -60.7 (inactive).

For `N#CC1=C(N)Oc2c(sc3ccccc23)C1c1ccco1` (centres undefined), the fluorescence change (max-min) was 50 (inactive). In the case of `c1n[nH]c(NCc2ccc3c(c2)OCO3)n1`, the fluorescence change (max-min) was -28.2 (inactive). As to `Cc1ccc(S(=O)(=O)Nc2ccc3ncccc3c2)cc1`, the fluorescence change (max-min) was -7.21 (inactive).

For `CCOC(=O)C1CCCN(C(=O)c2ccc(CS(=O)(=O)c3ccc(Br)cc3)o2)C1` (centres undefined), the fluorescence change (max-min) is -59.9 (inactive).

For `CC(=O)Nc1ccc(NC(=O)CN2CCCC(C)C2)c(Cl)c1` (centres undefined), the fluorescence change (max-min) is -37.2 (inactive). For the compound `O=C(Nc1nc(-c2ccc3c(c2)OCO3)cs1)c1ccncc1`, the fluorescence change (max-min) was -52 (inactive). For the compound `Cc1cc2cc(CN(Cc3cccs3)Cc3nnnn3CC3CCCO3)c(=O)[nH]c2cc1C` (centres undefined), the fluorescence change (max-min) is -27 (inactive). Take `Cc1ccc2oc(=O)c3cnn(CC(=O)N4CCN(c5ccccn5)CC4)c3c2c1`: the fluorescence change (max-min) was -22 (inactive). Consider `O=C1c2ccccc2-c2ncnc3c(N4CCOCC4)cc(N4CCOCC4)c1c23`, for which the fluorescence change (max-min) is -22.7 (inactive). Turning to `COc1ccc(C2C(C(=O)N3CCN(c4ccc(OC)cc4)CC3)c3ccccc3C(=O)N2C)cc1` (centres undefined), the fluorescence change (max-min) is -57.8 (inactive).

For the compound `CC(C[N+](C)(C)C)OC(N)=O` (centres undefined), the fluorescence change (max-min) was 11.8 (inactive). In the case of `Cc1nc(CNS(=O)(=O)c2ccc(Oc3ccccc3)cc2)cs1`, the fluorescence change (max-min) is 2.92 (inactive). Then `COc1ccc(Nc2oc(-c3ccccc3Cl)nc2C#N)cc1`, with -74.3 (inactive).

`O=C(c1ccccc1)c1ccc(OC(=O)N2CCCC2)cc1`: the fluorescence change (max-min) was -25.9 (inactive).

`COC(=O)c1ccc(CSc2nc3ccccc3c(=O)n2-c2cccc(OC)c2)o1`: the fluorescence change (max-min) was -28.9 (inactive). Regarding `COc1ccccc1N1CCN(C(=O)c2cn(-c3ccccc3)nc2-c2cccnc2)CC1`, the fluorescence change (max-min) was -73.3 (inactive).

Turning to `CCOC(=O)c1cc2n(c1N)-c1ccccc1C2=O`, the fluorescence change (max-min) is 2020 (active). For `CCOc1nc(-c2ccc(OC)cc2)ccc1-c1noc(-c2cc(OC)c(OC)c(OC)c2)n1`, the fluorescence change (max-min) was 18.4 (inactive). Take `O=C(NCCc1ccc2c(c1)OCCO2)c1cc2ccccc2o1`: the fluorescence change (max-min) is -9.99 (inactive). In the case of `O=C(O)c1ccc(COCC(F)(F)F)cc1` it was -14 (inactive). In the case of `O=C(CSCc1cccs1)N1CCCC1` it was -76.4 (inactive); in that of `O=C(Nc1cccc(NC(=O)N2CCN(c3ccccc3)CC2)c1)N1CCN(c2ccccc2)CC1`, -12.4 (inactive).

Regarding `CC(C)OCCCNc1ncnc2c1[nH]c1ccc(F)cc12`, the fluorescence change (max-min) was -4.51 (inactive).

For the compound `COc1ccc2nc(N3CCCC(O)C3)c(C#N)cc2c1` (centres undefined), the fluorescence change (max-min) is 176 (active). Then `Cc1nn2c(c1-c1ccccc1)N=C(c1ccco1)CC2c1ccccc1` (centres undefined), with 5.67 (inactive).

As for `COc1ccc(N(CC(=O)NC(C)(C)C)C(=O)c2ccco2)cc1`, the fluorescence change (max-min) was -53.4 (inactive). In the case of `CCN(CC)c1ccc2cc(C(=O)O)c(=O)oc2c1`, the fluorescence change (max-min) was 137 (inactive). Take `CCOc1ccc2nc(N3CCCN(C(=O)Nc4ccccc4C)CC3)c(C#N)cc2c1`: the fluorescence change (max-min) was 246 (active). In the case of `Cc1nc2ccccc2c2oc(C(=O)NCC3CCCO3)cc12` (centres undefined), the fluorescence change (max-min) is -66.7 (inactive). For `CCCOc1ccccc1C1CC(=O)Nc2cc3c(cc21)OCO3` (centres undefined), the fluorescence change (max-min) is -71.7 (inactive). For `COc1ccc(CCNC(=O)C2CCN(c3nn4c(=O)cc(C)nc4s3)CC2)cc1OC`, the fluorescence change (max-min) is -40 (inactive). `COc1cccc2c(C)c(C(=O)O)[nH]c12`: the fluorescence change (max-min) was -9.04 (inactive). For the compound `COc1ccc2[nH]c(=O)c(CN(CC3CCCO3)C(=O)Nc3ccccc3)cc2c1` (centres undefined), the fluorescence change (max-min) is -53.6 (inactive). For the compound `CC(NC(=O)CSc1nc2c(cc1C#N)CN(C)CC2)c1ccccc1` (centres undefined), the fluorescence change (max-min) is -18.9 (inactive). Then `CCn1c(NCCc2ccc(OC)c(OC)c2)nc2c1c(=O)n(C)c(=O)n2C`, with -47.9 (inactive); and `Cn1c(C(=O)NCCc2ccsc2)cc2c(=O)n(C)c3ccccc3c21`, with -42.5 (inactive).

The values are drawn from PubChem BioAssay AID1741 (Vanderbilt High Throughput Screening Facility, 2009).
